Screening results as filed in PubChem.
Most compounds without a hit are left out; they make up all but 5.9% or so of the library.
GLP1R ag = GLP-1 receptor (human) agonism | P43220 | HEK293 GLP-1R CRE-luciferase, luminescence, 4-6 h; cells express a hypersensitive GLP-1R form | Potency, µM (titrated, usually from 45.6 µM), for inactives: at the top dose activation, most hits filed as activators | 380,000 tested, 0.007% active | AID 624172; further: % of control where 0% means no effect
Target sequence (P43220 whole entry, looked up): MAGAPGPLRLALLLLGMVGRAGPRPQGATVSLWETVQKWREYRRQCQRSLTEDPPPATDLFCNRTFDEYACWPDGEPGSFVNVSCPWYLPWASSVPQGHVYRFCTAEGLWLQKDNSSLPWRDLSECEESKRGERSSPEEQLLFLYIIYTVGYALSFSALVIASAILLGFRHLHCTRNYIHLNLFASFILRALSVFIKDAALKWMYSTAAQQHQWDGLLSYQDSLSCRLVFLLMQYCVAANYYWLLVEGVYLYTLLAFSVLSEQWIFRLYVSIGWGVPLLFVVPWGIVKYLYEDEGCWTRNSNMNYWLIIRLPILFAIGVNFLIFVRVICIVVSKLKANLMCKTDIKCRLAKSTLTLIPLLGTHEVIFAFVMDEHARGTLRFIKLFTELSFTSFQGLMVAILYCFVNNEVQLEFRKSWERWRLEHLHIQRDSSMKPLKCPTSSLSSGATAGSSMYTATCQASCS
GLP-1R inv ag = inverse agonists of human GLP-1 receptor; P43220; HEK293 GLP-1R CRE-luciferase, luminescence, 24 h; GLP-1R form is constitutively active; AID 624417; Potency, µM (highest dose often 38.3 µM), for the others: at the highest dose activity change, negative = inhibition, hits mostly inhibitors; 410,000 tested, 1.6% active; further: on the % scale 0 is the no-effect control and ±100 the full control effect; nearly all actives have a fitted effect of over 55% in size
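HEK293 cells stably co-expressing constitutively active GLP-1R and a cAMP-responsive luciferase reporter were seeded in DMEM with 10% Nu serum, given compounds after 12 h, and incubated 24 h at 37 deg C. Luminescence was then read.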
Gal4-VP16 FLuc = inhibits Gal4-VP16 luciferase reporter, ROR gamma counter-screen. Drosophila S2 Gal4-VP16 UAS-luciferase, luminescence, 20 h. Potency, µM (series often up to 53.6 µM), without a hit: top-dose activity, negative = inhibition, hits mostly inhibitors. AID 2546. 310,000 tested, 3.5% active;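 further: Gal4-VP16 expression switched on by copper sulfate through the metallothionein promoter; on the % scale 0 is the no-effect control and ±100 the full control effect; nearly all actives have a fitted effect of over 50% in size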
HEK293 tox = cytotoxic in the GLP-1 receptor inverse agonist counter-screen; 410,000 tested, 0.13% active; AID 624418; HEK293 cAMP-luciferase reporter cells, luminescence, 24 h; Potency, µM (top dose mostly 38.3 µM), inactives show at the highest dose activity change, negative = inhibition, hits mostly inhibitors;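 further: loss of luciferase light is scored as toxicity; on the % scale 0 is the no-effect control and ±100 the full control effect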
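Here, cytotoxicity is scored as loss of luminescence. The MLSMR collection was tested on cells seeded in medium containing 10% Nu serum, with a 24 hr compound exposure preceded by 12 hours of culture.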
RORgamma inh = ROR gamma (mouse) transcription inhibition; P51450; Drosophila S2 Gal4-RORgamma UAS-luciferase reporter, 20 h; Potency, µM (doses to about 53.6 µM), inactives show at the highest dose activity change, negative = inhibition, most hits filed as inhibitors; 310,000 tested, 5.4% active; further: on the % scale 0 is the no-effect control and ±100 the full control effect; nearly all actives have a fitted effect of over 60% in size
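Luciferase reporter read in Schneider cells carrying Gal4-RORγ (mouse) and UAS-Photinus luciferase; cells given compound 1 h before 700 uM copper sulfate induction, then incubated 20 h at ambient temperature.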
* marks the source's active call; other numbers are inactive results; i = inactive; ? = inconclusive; . = no result shown; ! = a repeat was not active; [ ] = remark or other dose. The call rests on the fitted dose curve; in most records, active means well fitted curve in the direction sought with a large enough effect; inconclusive means small, poorly fitted or top-dose-only effect, or another doubt; inactive means no such curve, though single readings can be large; an effect the other way counts as inactive or inconclusive. Potency means the concentration at half of the fitted maximal effect.

SMILES	GLP1R ag	GLP-1R inv ag	Gal4-VP16 FLuc	HEK293 tox	RORgamma inh
C=C(C)CN1CC[C@@]23c4c5ccc(O)c4O[C@H]2c2[nH]c4ccccc4c2C[C@]3(O)[C@@H]1C5	.	.	28.2µM*	.	-39.0%
COc1cc(SC#N)ccc1N=Cc1c(C)[nH]n(-c2ccc(C)c(C)c2)c1=O	-40.4%	?	4.47µM*	?	4.47µM*
CN[C@@H](Cc1c[nH]c2ccccc12)C(=O)O	.	.	-17.2%	.	2.5%
O=C(Nc1cccc(-c2csc(Nc3cccc(C(F)(F)F)c3)n2)c1)c1ccccc1	-2.2%	2.82µM*	-10.8%	?	?
COc1ccc(/C=N/Nc2ncnc3scc(-c4ccccc4)c23)cc1OC	10.6%	-15.7%	0.891µM*	?	3.55µM*
CCCCc1ccc(C2C3=C(CC(C)(C)CC3=O)NC3=C2C(=O)c2ccccc23)cc1 (stereo unspecified)	-1.9%	3.55µM*	0.0%	?	-6.0%
CC1(C)C/C(=N\NC(=S)Nc2ccccc2F)c2cc(O)ccc2O1	8.3%	?	?	?	3.16µM*
CCOP(=S)(OCC)SCn1c(=O)oc2cc(Cl)ccc21	.	.	-19.5%	.	38.4%
CN1C(=O)[C@]23CC4=CC=C[C@H](O)[C@H]4N2C(=O)[C@@]1(CO)SS3	.	.	0.2%	.	0.0447µM*
O=C(Nc1ccc(Oc2ccccc2)cc1)c1ccc(F)c(S(=O)(=O)N2CCN(c3cccc(Cl)c3)CC2)c1	.	?	.	-1.0%	.
CCOC(=O)/C(=C\c1ccc(Cl)cc1)c1nc2sc(C)c(C)c2c(=O)[nH]1	23.4%	?	11.2µM*	?	?
COC(=O)[C@]12OC[C@]34C([C@@H](O)[C@@H]1O)[C@]1(C)CC(=O)C(O)=C(C)[C@@H]1C[C@H]3OC(=O)[C@H](O)[C@@H]24 (stereo partly specified)	-11.8%	?	0.224µM*	-27.4%	0.562µM*
O=C(COc1ccc2ccccc2c1)N1CCN(CC2CC3C=CC2C3)CC1 (stereo unspecified)	-0.7%	8.91µM*	-9.3%	-2.2%	20.4%
CC(O)(c1ccncc1)c1nc(-c2cccc(C(F)(F)F)c2)cs1 (stereo unspecified)	0.0%	?	.	-2.7%	.
NS(=O)(=O)c1cccc(N2CCNCC2)c1	-3.0%	13.2%	-7.0%	5.1%	-2.2%
CC1OC(O[C@@H]2C(O)CC(O[C@@H]3C(O)C[C@@H](OC4CC[C@]5(C)[C@H](CC[C@H]6[C@@H]5CC[C@]5(C)C(C7=CC(=O)OC7)C(O)C[C@@]65O)C4)OC3C)OC2C)CC(O)C1O (stereo partly specified)	.	.	-3.1%	.	2.24µM*
c1ccoc1	.	.	2.9%	.	15.1%
C[C@H]1C[C@H](C)C(=O)[C@@H]([C@H](O)CC2CC(=O)NC(=O)C2)C1	-7.1%	.	?	.	?
CCCCC/C=C\C/C=C\CCCCCCCCCC(=O)NCCc1ccc(O)c(O)c1	.	.	-6.5%	.	-3.2%
O=[N+]([O-])c1ccc(NC(=S)NCCc2ccc(F)cc2)cc1	-12.9%	11.2µM*	?	?	?
CN1Cc2cnnn2-c2ccccc2C1C#N (stereo unspecified)	-2.3%	?	.	-15.5%	.
COc1ccc(NC(=S)NC(NC(=O)CF)C(Cl)(Cl)Cl)cc1[N+](=O)[O-] (stereo unspecified)	3.8%	-9.3%	-4.9%	1.3%	-13.2%
O=C(O)CCC(CP(=O)(O)O)C(=O)O (stereo unspecified)	.	.	7.5%	.	19.8%
Cc1ccc(C2=[N+]([O-])C3(CCCCC3=O)N(O)C2(C)C)cc1 (stereo unspecified)	3.8%	10.3%	3.98µM*	9.1%	0.891µM*
CCCCCSc1cc(O)c(C(CNC)C(C)C)cc1OC (stereo unspecified)	9.5%	10µM*	?	-16.1%	?
SMILES	GLP1R ag	GLP-1R inv ag	Gal4-VP16 FLuc	HEK293 tox	RORgamma inh
CCCCOC(C)=O	.	.	5.0%	.	2.5%
Cc1nn(C)c(C)c1-c1cccc2c1CCC(N(C)C)C2 (stereo unspecified)	.	.	7.7%	.	-12.5%
CN(C)C(=O)Nc1cccc(C(F)(F)F)c1	.	.	2.5%	.	9.5%
CN(C)C(=S)SC(=S)N(C)C	-3.4%	.	?	.	6.31µM*
C=C(C)[C@@]12OC3(c4ccccc4)O[C@@H]1[C@@H]1[C@@H]4O[C@]4(CO)[C@@H](O)[C@]4(O)C(=O)C(C)=C[C@H]4[C@@]1(O3)[C@H](C)[C@H]2OC(=O)/C=C/C=C/c1ccccc1	.	.	-21.1%	.	34.1%
CCCCC/C=C\C/C=C\C/C=C\C/C=C\CCCC(=O)N[C@H](C)CO	.	.	-9.6%	.	-2.7%
CN(C)C(=S)SSC(=S)N(C)C	-1.3%	?	1µM*!	?	0.112µM*
Cc1cccc(C)c1N	.	.	-2.0%	.	19.0%
CCNN	.	.	-6.2%	.	-13.5%
CC[C@]1(O)CC(O[C@@H]2CC(N(C)C)C(O)C(C)O2)c2c(cc3c(c2O)C(=O)c2c(O)cccc2C3=O)C1C(=O)OC (stereo partly specified)	.	.	4.47µM*	.	2.24µM*
COC(=O)C(O)C(O)(CCC(C)C)C(=O)OC1C(OC)=CC23CCCN2CCc2cc4c(cc2C13)OCO4 (stereo unspecified)	.	.	?	.	0.126µM*
O=[N+]([O-])c1ccc(Sc2nc3ccccc3o2)c([N+](=O)[O-])c1	-15.5%	-16.1%	2.7%	?	?
c1ccc(OP(Oc2ccccc2)Oc2ccccc2)cc1	.	.	5.9%	.	0.3%
COC(=O)C1=C(c2cc3ccccc3s2)C[C@@H]2CC[C@H]1N2C(=O)NCc1ccc(C(F)(F)F)cc1	-4.6%	3.98µM*	.	-2.8%	.
COc1cc(CC(=O)OCC2=C[C@H]3[C@@H]4C(C)(C)[C@]4(OC(C)=O)[C@H](OC(=O)Cc4ccccc4)[C@@H](C)[C@]3(O)[C@@H]3C=C(C)C(=O)[C@@]3(O)C2)ccc1O	.	.	1.1%	.	-13.7%
C=C[C@@H]1C[C@@]1(C)[C@@H](NP(=O)(c1ccccc1)c1ccccc1)c1ccccc1	11.4%	10µM*	?	6.5%	-20.4%
Cc1ccc([N+](=O)[O-])cc1C	.	.	8.6%	.	13.5%
Cc1sc(NC(=O)c2ccccc2)c(C(c2ccc(Cl)cc2)N2CCN(CCO)CC2)c1C (stereo unspecified)	-2.3%	?	22.4µM*	?	?
CC(C)(C)[C@@H]1COC(=O)[C@@H](Cc2ccc(F)cc2)CC/C=C\C[C@@H](CC(=O)N(CCO)Cc2ccccc2)C(=O)N1	-4.8%	10µM*	.	-19.1%	.
Cc1cccc(CCNCc2cc3cccc(C)c3[nH]c2=O)c1	15.0%	-25.5%	7.94µM*	-9.3%	?
CSc1ccccc1C(=O)C1CCCN(Cc2ccccn2)C1 (stereo unspecified)	-0.7%	-24.3%	-23.4%	-26.2%	11.2µM*
ClC1=C(Cl)C2(Cl)C3C(Cl)C(Cl)CC3C1(Cl)C2(Cl)Cl (stereo unspecified)	.	.	-4.9%	.	-19.4%
CC(=O)[C@@]1(O)CC[C@@H]2[C@@H]3CCC4=CC(=O)CC[C@]4(C)[C@]3(F)[C@@H](O)C[C@@]21C	-6.3%	.	.	.	.
COc1ccc(-c2cc(C(=O)N3CCN(c4ccccc4OC)CC3)c3cc(C(C)C)ccc3n2)cc1	.	8.91µM*	.	-17.2%	.
CN[C@H]1C[C@H]2O[C@@](C)([C@H]1OC)n1c3ccccc3c3c4c(c5c6ccccc6n2c5c31)C(=O)NC4	.	.	6.31µM*	.	?
